A number with no mark means an inactive call.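 Rule for the calls: active = compounds whose cell count with miR-34 switched on is under 0.7 times the count with it off; inactive = the rest.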

A short description of this assay: viability loss with induced miR-34 in A549 – imaging, A549 dox-inducible miR-34, nuclei and caspase counts, primary screen (AID 1347080). Note: test concentration not given here. The conditions noted are these: A549 miR-34 inducible, Hoechst nuclei count, 48 h; hits give low values; cell number ratio, induced over uninduced.
With `CCCCCCCC/C=C\CCCCCCCC(=O)N[C@@H](CO)C(=O)O`, the fold change was 1.01.

For the compound `CCC(C)(C)C(=O)C(=O)N1CCCC[C@H]1C(=O)O[C@H](CCc1ccc(OC)c(OC)c1)c1cccc(N)c1`, the fold change is 0.702.

Turning to `O=C(O)CCC/C=C\C[C@@H]1[C@@H](/C=C/[C@@H](O)Cc2ccccc2)[C@H](O)C[C@@H]1O`, the fold change is 0.969.

For the compound `CCCCCCCCCCCCCCCCCC(=O)NCCO`, the fold change is 0.986.

As to `COC(=O)[C@H](Cc1ccccc1)NC(=O)/C=C/c1ccc(O)cc1`, the fold change was 1.

As to `CCCCC[C@@](C)(O)/C=C/[C@@H]1[C@@H](C/C=C\CCCC(=O)OC)[C@@H](O)C[C@H]1O`, the fold change was 0.949.

Turning to `O=C(/C=C/c1cccc(C(=O)NO)c1)NO`, the fold change is 0.962.

These data come from PubChem BioAssay.
